# According to PubChem BioAssay (NCATS):
# Records with an inconclusive call do not appear. The source made the active and inactive calls. Calls come from the whole dose curve; as a rule, active = well fitted inhibition curve with a large enough effect; inconclusive = small, poorly fitted or top-dose-only effect; inactive = no such curve, though single readings can be large or run the other way.
# Target: Retinaldehyde dehydrogenase 3 (Homo sapiens) (UniProt P47895)
# Test: qHTS for Inhibitors of the Aldehyde Dehydrogenase Family (ALDH1A3) Primary screen (AID 2061315);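 note: plate controls were DMSO vehicle for no effect and reference inhibitor for full effect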
# Settings: ALDH inhibition qHTS; series mostly up to 56 µM; activity change, negative = inhibition: at the top concentration
row,Structure (SMILES),"activity change, negative = inhibition"
1,N#Cc1nc(Nc2ccc(C(F)(F)F)cc2)nc(NC2CCCC2)n1,-15.8% (inactive)
2,O=C(c1ccc2c(c1)ncn2-c1cccc(C(F)(F)F)c1)N1CCCCC1,-2.34% (inactive)
3,Cc1cc2c(s1)c1cnn(Cc3cccc(C(F)(F)F)c3)c(=O)c1n2C,-6.6% (inactive)
4,O=C(Nc1ccc2sccc2c1)Nc1nnc(-c2cccnc2)s1,-3.41% (inactive)
5,O=C(Nc1ccc(F)nc1)Nc1nnc(-c2ccncc2)s1,5.45% (inactive)
6,O=C(Nc1cccc(C(F)(F)F)c1)c1cccs1,-1.49% (inactive)
7,CCc1ccccc1C(=O)N1CCc2cc(-c3nc(NC(=O)Cc4ccc5c(c4)OCO5)sc3C)ccc21,7.29% (inactive)
8,Cn1nnnc1Sc1ncnc2scc(-c3ccc(C#N)cc3)c12,-5.38% (inactive)
9,C/C1=C\CCC2=CC(OC2=O)C(C)(C)/C=C/C1=O (stereo not given),10.3% (inactive)
10,O=C1CCc2cc(S(=O)(=O)Nc3cccc(B(O)O)c3)ccc2N1,-0.638% (inactive)
11,CCCn1c(-c2ccc(F)cc2)nc2c(NC(C)CCCN(CC)CC)nc(C)nc21 (stereo not given),7.66% (inactive)
12,Cn1cncc1CNc1ncnc2ccc(-c3ccc4c(c3)OCO4)cc12,13.4% (inactive)
13,C=C[C@H]1CN2CC[C@H]1C[C@@H]2C(O)c1ccnc2ccc(OC)cc12 (stereo not given in full),16.8% (inactive)
14,Clc1ccc(-c2nc3ccccc3s2)cc1,-24% (inactive)
15,O=C(Nc1ccc(-n2cncn2)c(C(F)(F)F)c1)Nc1nnc(-c2ccncc2)s1,-1.91% (inactive)
16,NCCC(=O)Nc1cccc(-c2nn3c(=O)cc(N4CCNCC4)nc3s2)c1,33.4% (inactive)
17,COc1cc(OC)c(C(CC(=O)N2CC(C)CC(C)C2)c2ccc3c(c2)OCO3)c(OCC(N)=O)c1 (stereo not given),-18.7% [at 114 µM] (inactive)
18,CC(C)(O)/C=C/C(=O)[C@](C)(O)[C@H]1[C@H](O)C[C@@]2(C)[C@@H]3CC=C4[C@@H](C[C@H](O[C@@H]5O[C@H](CO)[C@@H](O)[C@H](O)[C@H]5O)C(=O)C4(C)C)[C@]3(C)C(=O)C[C@]12C,-20.4% [at 16.9 µM] (inactive)
19,COc1c2cc(c(O)c1OC)CCCCC(O)CCc1ccc(O)c-2c1 (stereo not given),-11.7% (inactive)
20,CN(C)C(=O)C1CCN(c2nc(-c3ccc(Br)cc3)cs2)CC1,5.39% (inactive)

row,Structure (SMILES),"activity change, negative = inhibition"
1,COc1ccc2nc(-c3ccc(OC)c(OC)c3)sc2c1,-15.6% (inactive)
2,N#Cc1nc(-c2cccc3ccccc23)oc1NC1COC1,4.1% (inactive)
3,O=C1CCCC2=C1C(c1cccc(Cl)c1)N=C(Nc1nc3ccccc3o1)N2 (stereo not given),14.2% (inactive)
4,COC1CC(O[C@H]2CC[C@@]3(C)C(=CC[C@]4(O)C3[C@H](OC(C)=O)[C@@H](OC(=O)c3ccccc3)[C@]3(C)[C@@H](C(C)=O)CC[C@@]34O)C2)OC(C)C1OC1CC(OC)C(OC2CC(OC)C(OC3OC(C)C(OC4OC(CO)C(O)C(O)C4O)C(OC)C3O)C(C)O2)C(C)O1 (stereo not given in full),2.23% [at 11.2 µM] (inactive)
5,Cc1ccc(C(=O)Nc2ccccc2C(=O)Nc2nc(-c3ccccc3)cs2)cc1,6.93% (inactive)
6,COc1cccc(NC(=O)c2cc(-c3ccc(C)c(C)c3)nc3ccccc23)c1,6.19% (inactive)
7,CCNC(=O)c1ccc(-c2ccc3ncnc(NCCc4cnc[nH]4)c3c2)o1,-0.618% (inactive)
8,Cc1ccc([S+](=O)([O-])n2cc(Cc3ccc(-c4ccccc4)cc3)c3ccccc32)cc1,-8.86% (inactive)
9,O=C1CCc2cc(S(=O)(=O)Nc3ccc4c(c3)CCC4)ccc2N1,6.24% (inactive)
10,O=S1(=O)N=C(Oc2cccc(Br)c2)c2ccccc21,-20.6% (inactive)
11,CCCn1c(C)nc2c(N(CCN(CC)CC)CCN(CC)CC)nc(C)nc21,9.71% (inactive)
12,COc1cccc(NC(=S)N2CCN(c3cccc(Cl)c3Cl)CC2)n1,20.6% (inactive)
13,C=CCNc1oc(-c2cccc(F)c2)nc1C#N,7.2% (inactive)
14,O=P(c1ccccc1)(c1ccccc1)c1cnc2ccccn12,-9.03% (inactive)
15,COC(=O)c1ccccc1NC(=O)c1ccc(C#N)cc1,-7.96% (inactive)
16,CCCCNc1nc(C)nc2c1nc(-c1ccccc1)n2CCCCN(CC)CC,13.1% (inactive)
17,CCCCNc1nc(C)nc2c1nc(-c1ccccc1)n2C(C)CCCN(CC)CC (stereo not given),1.98% (inactive)
18,FC(F)(F)c1ccccc1-c1nc(NCc2ccc(-c3cccc(Cl)c3)cc2)c2ccccc2n1,-25.7% (inactive)
19,O=C1CCCC2=C1C(c1[nH]ncc1Cl)NC(=NCc1ccncc1)N2 (stereo not given),1.76% (inactive)
20,COc1cc(OC)cc(C2=Nn3c(nnc3-c3ccccc3O)SC2)c1,11.5% (inactive)
